# Compound activity (PubChem)
# RORgamma inh – qHTS for inhibitors of ROR gamma transcriptional activity; Potency, µM (titrated, usually from 53.6 µM), hits mostly inhibitors; Drosophila S2 Gal4-RORgamma UAS-luciferase reporter, 20 h; actives 5.4% (n = 310,000); Nuclear receptor ROR-gamma (Mus musculus), P51450; note: nearly all actives have a fitted effect of over 60% in size
# Target sequence (P51450 whole entry, looked up, the tested form may be a part): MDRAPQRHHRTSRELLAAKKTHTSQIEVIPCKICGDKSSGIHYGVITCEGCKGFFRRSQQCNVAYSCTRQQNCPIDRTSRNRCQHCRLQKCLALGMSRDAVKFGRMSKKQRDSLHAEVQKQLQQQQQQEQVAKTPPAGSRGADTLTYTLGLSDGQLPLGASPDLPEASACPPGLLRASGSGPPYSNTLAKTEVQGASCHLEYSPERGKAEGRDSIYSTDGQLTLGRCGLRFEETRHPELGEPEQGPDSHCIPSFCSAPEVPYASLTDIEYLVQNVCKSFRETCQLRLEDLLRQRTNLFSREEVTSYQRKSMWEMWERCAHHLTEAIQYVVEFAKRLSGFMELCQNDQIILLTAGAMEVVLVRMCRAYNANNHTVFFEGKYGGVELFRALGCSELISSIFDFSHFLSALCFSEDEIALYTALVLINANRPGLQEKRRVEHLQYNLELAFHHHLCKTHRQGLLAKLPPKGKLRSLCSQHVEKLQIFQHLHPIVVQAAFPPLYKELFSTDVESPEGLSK
#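 In this cell-based reporter format, copper sulfate (700 uM final) drives Gal4–ROR gamma fusion expression from a metallothionein promoter in Drosophila Schneider cells; compounds preincubated 1 hr, reporter read after 20 hr at ambient temperature.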
# Gal4-VP16 FLuc – VP16 counterscreen qHTS for inhibitors of ROR gamma transcriptional activity. Drosophila S2 Gal4-VP16 UAS-luciferase, luminescence, 20 h. actives 3.5% (n = 310,000). Potency, µM (top dose mostly 53.6 µM), hits mostly inhibitors. AID 2546, 2010;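 note: Gal4-VP16 expression switched on by copper sulfate through the metallothionein promoter; nearly all actives have a fitted effect of over 50% in size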
# IL1B secr inh – qHTS for Inhibitors of Inflammasome Signaling: IL-1-beta AlphaLISA Primary Screen. THP-1 LPS/ATP IL-1B secretion, AlphaLISA, 16 h; active compounds read low. activity change, % at 57.5 µM. actives 4.7% (n = 360,000); in the data active = activity change below about -50%; inconclusive = mostly about -30% to -49%
#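 Secreted IL-1B measured by AlphaLISA bead assay after 16 h compound exposure of THP-1 cells; compounds (final up to 57.5 uM) added 1 h before LPS (250 ng/mL) and ATP (1.25 mM) stimulation; lower signal means less secretion.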
# DT40 TDP1 CPT – qHTS for Inhibitors of human tyrosyl-DNA phosphodiesterase 1 (TDP1): qHTS in cells in presence of CPT; actives 12% (n = 420,000); chicken DT40 Tdp1-/-;hTDP1 cells + 20 nM CPT, ATP luminescence, 48 h; Potency, µM (series often up to 46.2 µM), hits mostly inhibitors; note: nearly all actives have a fitted effect of over 55% in size
#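 Chicken DT40 Tdp1-/- cells complemented with human TDP1, 400 cells/well, exposed to compounds plus 20 nM camptothecin for at least 48 h at 37 C; viability read as ATP content by CellTiter-Glo luminescence.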
# DT40 TDP1 no CPT – qHTS for Inhibitors of human tyrosyl-DNA phosphodiesterase 1 (TDP1): qHTS in cells in absence of CPT; AID 686978, 2013; Potency, µM (doses to about 46.2 µM), most hits filed as inhibitors; DT40 Tdp1-/- hTDP1 cells, no CPT, ATP luminescence, 48 h; actives 15% (n = 420,000); note: nearly all actives have a fitted effect of over 55% in size
#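 Camptothecin absent (DMSO only). Human TDP1-complemented DT40 knockout cells, 400 cells/well, 37 °C for minimum 48 hr; ATP measured via CellTiter-Glo, 30 min dark incubation, luminescence.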
# LDHA inh – qHTS assay for inhibitors of human lactate dehydrogenase; purified LDHA, NADH/diaphorase-resazurin fluorescence; active compounds read low; activity change, % (values are at about 110 or 230 µM); actives 0.15% (n = 480,000); in the data active = activity change below about -30%; inconclusive = mostly about -25% to -30%
#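 LDH5 2 nM; NADH 0.06 mM, pyruvate 0.2 mM; 200 mM Tris pH 7.4, EDTA, Tween-20; 5 min RT. Detection: diaphorase 0.133 mg/mL + resazurin 37 µM, fluorescence ex540/em590 at 0 and 20 min; normalized to enzyme-free and DMSO wells.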
# Hits are given with their value; . = inactive; ? = inconclusive; / = not tested or not shown; [ ] = dose if it differs, or a comment. A selection: hits, their analogues and other compounds. The true share with any hit is near 18%. Unless noted, calls come from the whole dose curve; as a rule, active = well fitted curve in the direction sought with a large enough effect; inconclusive = small, poorly fitted or top-dose-only effect, or another doubt; inactive = no such curve, though single readings can be large; an effect the other way counts as inactive or inconclusive.
SMILES,RORgamma inh,Gal4-VP16 FLuc,IL1B secr inh,DT40 TDP1 CPT,DT40 TDP1 no CPT,LDHA inh
COc1ccc(Oc2nc3c(c(=O)n(Cc4ccccc4Cl)c(=O)n3C)n2C)cc1,/,/,/,?,6.5µM,.
CN(CC(=O)NC1CCCC1)Cc1cccc(C#N)c1,/,/,/,/,/,.
CCN(CC)CCCNC(=O)c1nc(-c2cccc3[nH]ccc23)no1,/,/,/,/,/,.
COc1ccc(N2CCN(C(=O)CSc3c4c(nc5ccc(Cl)cc35)CCCC4)CC2)cc1,/,/,/,21µM,15µM,.
COC(=O)[C@H](C)NC(=O)N1CCC(Cc2ccccc2)CC1,.,.,.,.,.,.
COc1cccc(CNc2ccc(C)c(Cl)c2)c1,.,.,.,.,?,.
CCOc1ccccc1NC(=O)c1ccccc1NC(=O)c1ccco1,.,.,.,.,?,.
COCCCNC(=O)c1ccc([N+](=O)[O-])cc1,.,.,.,.,.,.
COc1ccc2[nH]c(=O)c(CN(CCc3ccccc3)C(C)=O)cc2c1,.,.,.,.,.,.
COc1ccc(C(CC(=O)N2CCCCC2)c2c(OC)cc(OC)c3c(-c4ccccc4)cc(=O)oc23)cc1 (configuration not stated),.,.,.,?,?,.
CCOC(=O)/C=C1/N(C)c2ccccc2C1(C)C,.,.,.,.,.,.
O=C(NCc1ccncc1)c1cccc(S(=O)(=O)NCc2ccccc2)c1,.,.,.,.,.,.
NC(CCCCCCC(N)C(=O)O)C(=O)O (configuration not stated),/,/,/,/,/,.
O=C(NNC(=S)Nc1cccc(C(F)(F)F)c1)c1ccccc1Cl,13µM,10µM,?,?,18µM,.
CCn1cc(C(=O)NCC(C)C)c(=O)c2cc(F)c(N3CCN(C(=O)c4ccco4)CC3)cc21,.,.,.,?,20.6µM,.
CCOC(=O)CCc1c(C)c2ccc(OCc3ccc([N+](=O)[O-])cc3)cc2oc1=O,.,.,.,.,.,.
CC1(C)Cc2c(sc3c2c(=N)n(Cc2ccco2)c(=O)n3CC(=O)Nc2ccccc2)CO1,.,.,-51,?,?,.
COc1ccc(Cl)cc1NC(=O)C(CC(C)C)N1Cc2ccccc2C1=O (configuration not stated),/,/,/,/,/,.
CCCCCCCCCCn1c2c(c(=N)c3c1CCC3)CCC2,8.9µM,3.2µM,-96,0.26µM,0.029µM,.
N#C/C(=C\c1ccccc1[N+](=O)[O-])C(=O)NCc1ccccc1,?,?,.,.,21µM,.
Cc1c(O)ccc(C(=O)CN2CCN(c3ccccc3F)CC2)c1O,.,.,.,?,23µM,.
O=[N+]([O-])c1nn(-c2cccc(Cl)c2)n(O)c1=NCc1cccnc1,.,?,.,8.2µM,13µM,.
Cc1ccc(NC2=C(C(=O)N3CCOCC3)S(=O)(=O)c3ccccc32)cc1F,/,/,/,/,/,.
COc1cccc(Oc2ccc(N/C=C/C(=O)C(C)(C)C)cc2)c1,?,?,-65,.,?,.
COc1cccc(CN(C)C(=O)c2cc(-c3ccc(OC)c(OC)c3)nc3ccccc23)c1,.,.,.,15µM,?,.
SMILES,RORgamma inh,Gal4-VP16 FLuc,IL1B secr inh,DT40 TDP1 CPT,DT40 TDP1 no CPT,LDHA inh
CCCCCCC[n+]1ccc(/C=C/c2c(C)[nH]c3ccccc23)cc1,/,/,/,0.316µM,0.316µM,/
CCOC(=O)C1CCN(c2cc3c(cc2NC(=O)c2ccccc2F)n(C)c(=O)n3C)CC1,.,.,.,.,.,.
COc1ccc(OC(C)c2nnc(N)s2)cc1 (configuration not stated),.,.,.,.,.,.
NC(=O)CSc1oc(-c2ccc(F)cc2)nc1S(=O)(=O)c1ccccc1,.[0.365 µM],/,.,.,.,.
COc1ccc(Nc2nc3ccccc3nc2NS(=O)(=O)c2cccc(Cl)c2)c(OC)c1,/,/,/,/,/,.
CCn1nc(C(=O)Nc2cc(OC)c(OC)c(OC)c2)c2ccccc2c1=O,/,/,/,/,/,.
CCC1=NN(C(=O)Cc2ccc(OC)cc2)C(O)(C(F)(F)F)C1 (configuration not stated),11µM,?,.,29µM,21µM,.
Cc1cccc(N2CCN(c3nc4ccc(C(=O)c5ccccc5)cc4n4cnnc34)CC2C)c1 (configuration not stated),/,/,/,18.4µM,13µM,.
Fc1ccccc1N1CCN(C(c2cccs2)c2nnnn2CCc2ccccc2)CC1 (configuration not stated),.,.,.,?,?,.
CC(=O)C1=C(c2ccc(F)cc2)N(C(C)=O)n2c(nnc2C2CCCCC2)S1,/,/,/,?,23µM,.
C=CCn1c(CSc2nc3ccccc3s2)n[nH]c1=S,.,.,.,.,.,.
Cc1cc(C)c(S(=O)(=O)Nc2cccc(-c3cn4ccccc4n3)c2)c(C)c1,/,/,/,18µM,29µM,.
COc1ccc(-n2c(CCc3ccccc3)nnc2SCC(=O)c2ccccc2)cc1,.,.,-79.6,?,?,.
COc1cc(NC(=O)c2cc3ccccc3oc2=O)cc(OC)c1OC,/,/,/,/,/,.
COc1ccc(C(=O)NCCc2sc(-c3cccc(F)c3)nc2C)cc1,/,/,/,23µM,16µM,.
CCCCCCCCn1c2c(c(=N)c3ccccc31)CCC2,.,.,-96,0.41µM,0.41µM,.
Cc1ccc(CSc2nc3nc[nH]c3c(=O)[nH]2)cc1,/,/,/,/,/,.
Cc1c(-c2ccc(Cl)cc2)noc1C1CCN(CCc2ccccc2)CC1,.,.,/,?,15µM,/
N#C/C(=C/C1=Cc2cc(Cl)ccc2OC1)c1nc2ccccc2[nH]1,/,/,/,/,/,.
O=C(C1CCN(S(=O)(=O)N2CCOCC2)CC1)N1CCN(Cc2ccccc2)CC1,.,.,.,.,.,.
COc1ccc(N=C2CCS(=O)(=O)c3sccc32)cc1,.,.[10 µM],.,9.2µM,?,.
Cc1cccc(OCC(=O)N(Cc2ccc(C(C)(C)C)cc2)Cc2ccco2)c1,/,/,/,20.6µM,10.3µM,.
O=c1c(-c2c(O)cc(O)c3c2O[C@H](c2ccc(O)cc2)CC3)c(-c2ccc(O)cc2)oc2cc(O)cc(O)c12,/,/,.,?,5.2µM,.
COc1ccc(C(=O)OCc2ccccc2C#N)c(OC)c1,/,/,/,/,/,.
